The list is not random: actives were taken first. Their share in the collection is about 2.8%.
HIF-2a block: HIF-2a inhibition; inhibition, % at 18.8 µM; 786-0 RCC cells HIF-2a reporter, luciferase luminescence, overnight; AID 624352; hit rate 0.72% among 360,000;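 active means inhibition of the luminescence signal of 40% or more relative to plate controls, in a single-dose primary screen at 18.75 µM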
Shn3 3UTR inh: reduces Shn3 3'UTR luciferase signal in osteoblasts; Clone20 osteoblast Shn3 3'UTR firefly luciferase, 24 h; inhibition, % at 12.5 µM; hit rate 0.52% among 360,000; AID 588674;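 active means mean inhibition of at least 75% with every replicate also reaching 75%; inconclusive means mean inhibition at least 75% but some replicate below; inactive means mean inhibition below 75%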
Peg3 prom inh-1: inhibitors of Peg3 promoter | HeLa PEG-Prom luciferase reporter, luminescence, overnight | inhibition, % at 20 µM | hit rate 1.7% among 360,000 | AID 588405;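 active means inhibition of at least 50% at 20 µM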
KKLEB cytotox: CF airway cell cytotoxicity counter-screen. hit rate 0.36% among 360,000. activity change (cytotoxicity), % at 5 µM. KKLEB CF airway cells viability, ATPlite luminescence, overnight; stronger effect = lower value; cells stimulated with P. aeruginosa culture filtrate;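 active means corrected activity change at or below -50% at 5 µM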
CF NFkB inh: cystic fibrosis NF-kB activation inhibition; inhibition, % at 5 µM; KKLEB NF-kB-GFP reporter, PAF-induced, GFP fluorescence overnight; hit rate 0.86% among 360,000;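 active means at least 50% inhibition at 5 µM, scaled per plate between neutral and stimulator controls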;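 further: PAF is a Pseudomonas aeruginosa culture filtrate used as stimulus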
MITF TRPM1 inh: MITF TRPM1 promoter inhibition in SK-MEL-5 cells | inhibition, % at 12.5 µM | SK-MEL-5 TRPM1 promoter luciferase, 24 h | hit rate 0.83% among 330,000;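 active means mean inhibition across replicates of 60% or more, whatever share of single replicates reaches that level; inconclusive means some that reach 60%, reason not given; inactive means mean inhibition across replicates below 60%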
Peg3 prom inh-2: Peg3 promoter inhibition confirmation | shares compounds with Peg3 prom inh-1 | HeLa PEG-Prom luciferase reporter, luminescence, overnight | inhibition, % at 20 µM | hit rate 84% among 1,300;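 active means at 20 µM dose, 40% or more inhibition averaged across four replicates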
Numbers stand for hits; i = inactive; ? = inconclusive; nt = no result shown.

SMILES	HIF-2a block	Shn3 3UTR inh	Peg3 prom inh-1	KKLEB cytotox	CF NFkB inh	MITF TRPM1 inh	Peg3 prom inh-2
CC(=O)c1cccc(NC(=O)CN2C(=O)C(=O)N(Cc3ccco3)C2=O)c1	i	i	i	i	i	i	nt
O=C(Nc1nccs1)c1cc2c(s1)CCCCC2	51	i	58	-54	i	i	i
O=c1oc2ccccc2cc1-c1cn2ccccc2n1	66	?	79	-78	i	81	65
Cc1c(C(=O)N/N=C/c2ccccn2)nnn1-c1nonc1N	i	i	i	i	i	i	nt
CCCCN(CC)CCNC(=O)c1cc2c(=O)n(CC)c3ccccc3c2s1	i	i	i	i	i	i	nt
Cc1ccc(CS/C(Nc2ccccc2C)=C(\C#N)C(N)=O)c(C)c1	i	i	i	i	i	i	nt
CN(C)CCCN(C(=O)c1ccc(S(=O)(=O)N2CCc3ccccc3C2)cc1)c1nc2c(F)cccc2s1	i	i	i	i	i	i	nt
CSc1nc2ccc(S(=O)(=O)N(C)C)cc2s1	i	i	i	i	i	i	nt
Cc1cc(C2=NNC(=NC3CC3)SC2)c(C)n1-c1ccccc1F	89	98	104	-58	i	99	98
CCCOc1ccc(/C=N/NC(=O)CN2CCCCC2)cc1OCC	i	i	i	i	i	i	nt
Cc1cc(/C=N/Nc2ncnc(N)c2[N+](=O)[O-])c(C)n1-c1ccccc1	59	i	92	-50	i	81	84
CCn1c(SCC(=O)Nc2ccc(F)cc2)nnc1C1CC1	i	i	i	i	i	i	nt
Cc1ccccc1NC(=O)Nc1nc(C(N)Cc2ccccc2)cs1 (stereo not drawn)	i	i	73	i	i	nt	42
CCN(CC)CCCCNc1ncc2cc(-c3cc(OC)cc(OC)c3)c(NC(=O)NC(C)(C)C)nc2n1	i	i	74	i	i	73	77
CNCC[C@H](Oc1cccc2ccccc12)c1cccs1	i	i	90	i	i	i	92
Cc1nn(C)c(C)c1NS(=O)(=O)c1ccccc1	i	i	i	i	i	i	nt
CN1C/C(=C/c2cccnc2)C(=O)/C(=C/c2cccnc2)C1	i	i	87	i	57	100	i
O=C1C2C3C=CC(C4CC34)C2C(=O)N1/N=C/c1ccc(-c2ccc([N+](=O)[O-])cc2)o1 (stereo not drawn)	i	i	i	i	i	i	nt
COc1ccc(CC(N)c2csc(Nc3ccc(C(C)=O)cc3)n2)cc1 (stereo not drawn)	i	i	i	i	i	nt	nt
CC(=O)n1cc(N(C(=O)CCl)c2ccc([N+](=O)[O-])cc2)c2ccccc21	i	nt	90	-83	80	69	99
CNC[C@@H](C)NC[C@@H](Cc1ccccc1)NCCc1ccccc1	i	i	i	i	i	i	nt
COc1ccc(-c2ccc(CCC(=O)O)n2CC(=O)Nc2ccccc2C)cc1	i	i	i	i	i	i	nt
O=C(CCn1cnc(-c2ccccc2)c1-c1ccccc1)N/N=C/c1ccccc1O	i	?	56	i	i	i	70
CCCN(CCC)CCCNC(=S)Nc1ccc2nc(N3CCCC3)cc(C)c2c1	i	i	51	i	i	i	71
O=C(/C=C/c1ccc2ccccc2n1)N1CCN(S(=O)(=O)c2ccccc2F)CC1	i	i	50	i	i	i	i
SMILES	HIF-2a block	Shn3 3UTR inh	Peg3 prom inh-1	KKLEB cytotox	CF NFkB inh	MITF TRPM1 inh	Peg3 prom inh-2
O=C(Nc1ccccc1N1CCN(C(=O)c2ccccc2)CC1)c1ccc([N+](=O)[O-])o1	i	i	i	i	i	62	nt
O=C1CCC(C(=O)OCC(=O)c2ccccc2)N1 (stereo not drawn)	i	i	i	i	i	i	nt
Nc1cc(Cl)ccc1C(=O)OCC(=O)NCC1CCCO1 (stereo not drawn)	i	i	i	i	i	i	nt
O=c1[nH]c(/C=C/c2ccc(Br)cc2)nc2ccccc12	i	i	i	i	i	i	nt
CC1CC(C)CN(C(=O)CCC(=O)Nc2nnc(C3CCCCC3)s2)C1 (stereo not drawn)	i	i	i	i	i	i	nt
COc1cccc(N2CCN(CC(=O)Nc3ccccc3C(=O)NCc3ccccc3)CC2)c1	i	i	57	i	i	i	51
COc1cc(NC(=O)Nc2nc(C(N)CCc3ccccc3)cs2)cc(OC)c1OC (stereo not drawn)	i	i	74	i	i	nt	83
O=C(O)COc1cccc(/C=C2/SC(=S)N(Cc3ccccc3)C2=O)c1	i	i	i	i	i	i	nt
O=C(COc1ccc2c(c1)CCC2)Nc1ccccn1	60	i	75	i	i	i	67
CC1CC(C)C(=O)C(C(CC2CC(=O)NC(=O)C2)OC(=O)CC(=O)c2ccccc2)C1 (stereo not drawn)	i	i	81	i	66	i	83
OC1c2cc(Cl)cc(Cl)c2N=C2CCCN21 (stereo not drawn)	i	i	i	i	i	nt	nt
NC(=O)CN1CCN(CCN2C(=O)c3cccc4cccc(c34)C2=O)CC1	i	i	i	i	i	i	nt
CC(NC(=O)C1CCC(CNS(=O)(=O)c2ccc3c(c2)C(C)(C)C(=O)N3C)CC1)c1ccccc1 (stereo not drawn)	i	i	i	i	i	i	nt
Cc1nc(SCc2cccnc2)[nH]c(=O)c1C	i	i	i	i	i	i	nt
CC(=O)Nc1ccc(S(=O)(=O)NC2=C(N3CCN(Cc4ccccc4)CC3)C(=O)c3ccccc3C2=O)cc1	i	i	i	i	i	i	nt
Cc1ccc(C)c(NC(=O)CN2C(=O)C3CC=CCC3C2=O)c1 (stereo not drawn)	i	i	i	i	i	nt	nt
OC[C@@H]1[C@@H](c2ccc(Cl)cc2)C(c2cccc(Cl)c2)=NN1c1ccccc1	i	i	54	i	i	i	65
CC(=NNC(=S)N1CCN(C2CCCCCC2)CC1)c1ccccn1	i	93	102	i	i	83	99
CC1(C(=O)Nc2cccc(OC(F)(F)F)c2)Cc2c(-c3cccc(C(F)(F)F)c3)ccnc2O1 (stereo not drawn)	i	i	i	i	i	nt	nt
CCS(=O)(=O)N1CCC(C(=O)Oc2ccc(C)c(C)c2)CC1	i	i	i	i	i	i	nt
CCn1c(SCC(=O)Nc2nc3ccc(OC)cc3s2)nc2c1c(=O)n(C)c(=O)n2C	i	i	62	i	i	i	i
CCCCN(C(=O)c1ccco1)c1c(N)n(CCC)c(=O)[nH]c1=O	i	i	i	i	i	i	nt
Cn1c(SCC(=O)N/N=C/c2ccc([N+](=O)[O-])s2)nnc1-c1ccccc1	i	i	64	i	i	71	nt
Cc1cc(=O)oc2cc(OCC(=O)c3ccc4c(c3)NC(=O)CO4)ccc12	i	i	53	i	i	i	i

Compound activity from PubChem BioAssay.
